SMILES strings stand for the structures.

The assay deals with Plasmodium falciparum. Nature of the assay: GSK_TCMDC: Inhibition of Plasmodium falciparum 3D7 in whole red blood cells, using parasite LDH activity as an index of growth. Test compounds present at 2uM. It is filed as functional.
`COc1cc(C(=O)Nc2ccc3nc(N4CCN(C)CC4)cc(C)c3c2)cc(OC)c1OC`: the Inhibition is listed as 100%.

Take `CCc1sc(N2CCN(C)CC2)nc1C(=O)Nc1ccc(F)cc1C(F)(F)F.O=C(O)C(F)(F)F`: the Inhibition came to 100%.

The compound `Cc1cccc2nc(-c3ccc(-c4ccc(CN5CCCC(N)C5)cc4)cc3)[nH]c12.O=C(O)C(F)(F)F` (stereo not given) gave an Inhibition of 99%.

For the compound `COc1ccc(CNc2ccnc3cc(OC)ccc23)cc1`, the Inhibition stood at 100%.

In turn, `CCC[C@@H]([C@@H](CC(C)C)C(=O)N[C@H](C(=O)Nc1nccs1)C(C)(C)SCCNC(=O)OCC)N(O)C=O` registered an Inhibition of 95%.

For `Cc1cc(C)c2nc(N3CCC(C(=O)NCCCN4CCC(N5CCCCC5)CC4)CC3)sc2c1`, the Inhibition is recorded as 99%.

Take `CC(C)(C)OC(=O)Nc1cccc(-c2csc(NC(=N)N)n2)c1`: the Inhibition is recorded as 97%.

In the case of `CC1(C)N=C(N)N=C(N)N1c1ccc(Oc2ccc(Cl)cc2)c(Cl)c1`, the Inhibition came to 97%.

For `O=C(C=Cc1ccc(Cl)c(Cl)c1)NCCCCCN1CCC(CCNC(=O)/C=C/c2ccccc2)CC1`, the Inhibition was determined as 97%.

As for `CN(C)c1nc(NN=Cc2cc(Cl)ccc2O)nc(Nc2ccc(F)cc2)n1`, the Inhibition is listed as 94%.

On to `CON(CCCN(C)C)C(=N)N.Cl`, for which the Inhibition stood at 92%.

`CCN(CC)CCN(Cc1ccc(-c2ccc(C(F)(F)F)cc2)cc1)C(=O)Cn1c(CCc2ccc(F)c(F)c2)cc(=O)c2ccccc21.O=C(O)C(O)C(O)C(=O)O` registered an Inhibition of 95%.

The compound `O=C(NCCCCCN1CCC(c2c[nH]c3ccccc23)CC1)Nc1cccc(Cl)c1` registered an Inhibition of 86%.

For `O=C(N[C@@H](CC1CCCCC1)C(=O)NCc1cccc2ccccc12)c1ccc(O)c(-c2ccc(Cl)c(Cl)c2)c1`, the Inhibition turned out to be 97%.

As for `CN1CCCC(CN2CCN(Cc3ccc(-c4ccc(-c5nc6cc(F)ccc6[nH]5)cc4)cc3)CC2)C1.O=C(O)C(F)(F)F` (stereo not given), the Inhibition was found to be 100%.

For `Br.CC(CCON1C(N)=NC(N)=NC1(C)C)c1ccc(Cl)cc1` (stereo not given), the Inhibition came to 93%.

`CC(C)CN(C)Cc1ccc(-c2ccc(-c3nc4ccccc4[nH]3)s2)cc1`: the Inhibition turned out to be 97%.

Compound `O=C(Nc1cccc(C(F)(F)F)c1)c1cccc(S(=O)(=O)NCC2CCCN(Cc3ccccc3)C2)c1.O=C(O)C(F)(F)F` (stereo not given) returned an Inhibition of 94%.

`CCCCN(CCCC)CCCN(CCCN(CCCC)CCCC)c1cc(C)nc(Nc2ccc3cc(Br)ccc3c2)n1.Cl` gave an Inhibition of 100%.

Compound `CC(CCc1ccccc1)NCC(O)c1ccc2c3c(cccc13)S(=O)(=O)N2C.Cl` (stereo not given) came in with an Inhibition of 99%.

As to `Cc1cccc2nc(-c3cccc(-c4ccc(C(=O)NCCc5ccc(O)c(=O)[nH]5)cc4)c3)[nH]c12`, the Inhibition was determined as 85%.

The compound `CC(C)(CN)c1nc(-c2ccc(Cl)c(O)c2)c(-c2ccnc(N)n2)[nH]1` had an Inhibition of 95%.

Turning to `CC(C)(C)CCOC(=O)N1CCc2c(cc(O)c(O)c2Cl)C(c2ccc(O)cc2)C1` (stereo not given), the Inhibition came to 97%.

The compound `Cc1ccc(C)c2sc(N(CCCn3ccnc3)C(=O)C=Cc3cccs3)nc12.Cl` came in with an Inhibition of 100%.

For `O=C(NCC(c1ccc(C(F)(F)F)cc1)N1CCCC1)c1cc(-c2ccncc2)c(-c2cccc(O)c2)o1.O=C(O)C(F)(F)F` (stereo not given), the Inhibition was 95%.

As to `O=C(Nc1cccc(CN2CCN(Cc3ccc(O)cc3)CC2)c1)c1ccc(Cl)c(Cl)c1.O=C(O)C(F)(F)F`, the Inhibition was determined as 100%.

As for `O=C(/C=C/c1ccc(Cl)c(Cl)c1)NCCCCCN1CCC(CCNC(=O)c2snnc2-c2ccccc2)CC1`, the Inhibition is given as 89%.

Compound `CCOc1cc(Br)c(C(C)NC(=O)c2cccc(OC)c2)cc1OCC` (stereo not given) came in with an Inhibition of 90%.

For `CCOc1cc(C(=O)N[C@@H](Cc2ccccc2)[C@H](O)CNC(C)(C)c2cccc(OC)c2)cc(N2CCCS2(=O)=O)c1`, the Inhibition worked out at 99%.

As to `CCN1CCc2c1cc(C(=O)N[C@@H](Cc1ccccc1)[C@H](O)CNC(C)(C)c1cccc(C(F)(F)F)c1)cc2N1CCCCS1(=O)=O`, the Inhibition worked out at 100%.

The compound `CN(C)Cc1ccc(-c2ccc(NC(=O)c3ccc4c(=O)n(Cc5ccccc5)cnc4c3)cc2)cc1` came in with an Inhibition of 100%.

`Cl.Oc1ccc2ccccc2c1CNC1CCCCCC1` had an Inhibition of 83%.

As for `CC(C)c1ccc(NC(=O)N2CCc3ccc(OCCN(C(C)C)C(C)C)cc32)c(Br)c1.O=C(O)C(F)(F)F`, the Inhibition worked out at 86%.

`COc1ccc(NC(=O)[C@H](Cc2ccccc2)Nc2nc(NCCN3CCCC3)ncc2C)cc1.O=C(O)C(F)(F)F` yielded an Inhibition of 89%.

In turn, `COc1cc2ccccc2c(CNCCCCCCNCc2c(OC)c(OC)cc3ccccc23)c1OC.CS(=O)(=O)O` came in with an Inhibition of 95%.

Turning to `COc1ccccc1NC(=O)Nc1cccc(-c2cccc(-c3nc4cccc(C)c4[nH]3)c2)c1`, the Inhibition is given as 100%.

`COc1ccc(CN2CCC(CNCCc3c(Cl)cccc3Cl)CC2)cc1.O=C(O)C(F)(F)F` registered an Inhibition of 98%.

Regarding `CN(CCCNc1ccc(C(=O)Nc2ccc(C(F)(F)F)cc2)cc1[N+](=O)[O-])Cc1ccccc1`, the Inhibition is reported as 100%.

`Cc1cc(N2CCCC2)nc(Nc2ccc(NC(=O)C3CCCC3)cc2)n1` registered an Inhibition of 100%.

Regarding `CN(CC(=O)Nc1cc(C(F)(F)F)ccc1-n1cncn1)Cc1ccc2ccccc2c1`, the Inhibition stood at 98%.

Source of the values: ChEMBL document CHEMBL1157539, “Thousands of chemical starting points for antimalarial lead identification” (Nature, 2010).
